Measurements as given in PubChem BioAssay AID1159580 (chemical genetic matrix, 2015).
Out of some 5,500 compounds screened, about 2,000 (36%) were called active. Roughly 18% stayed inconclusive and do not appear here. The list shows a part of the results. Values without a mark were called inactive. No stated cut-off is given here; in the data, active means normalized growth mostly below about 0.91 (no sharp cut-off); inconclusive means no clear call, values can overlap the other calls; inactive means mostly above about 0.92.

Test: chemical genetic growth profiling, strain panel (AID 1159580);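 further: tested at 20 µM; growth read once vehicle control cultures reached saturation at 30 °C; 1 = growth at the plate median or of vehicle wells; lower values mean less growth of the strain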
Details: growth OD
[1] = S. cerevisiae deletion strains, locus YAL040C, strain CLN3, hits give low values
[2] = S. cerevisiae deletion strains, locus YCL061C, strain MRC1 (second series), hits give low values
[3] = S. cerevisiae deletion strains, locus YDR363W, strain ESC2, hits give low values
[4] = S. cerevisiae deletion strains, locus YER002W, strain NOP16, hits give low values
[5] = S. cerevisiae deletion strains, locus YGR229C, strain SMI1, hits give low values
[6] = S. cerevisiae deletion strains, locus YMR307W, strain GAS1, hits give low values
[7] = S. cerevisiae deletion strains, locus YNL153C, strain GIM3, hits give low values
[8] = S. cerevisiae deletion strains, locus YNL175C, strain NOP13, hits give low values
[9] = S. cerevisiae deletion strains, locus YNL197C, strain WHI3, hits give low values
[10] = S. cerevisiae deletion strains, locus YNL224C, strain SQS1, hits give low values
[11] = S. cerevisiae deletion strains, locus YOR083W, strain WHI5 (second series), hits give low values
[12] = S. cerevisiae deletion strains, locus YPL055C, strain LGE1, hits give low values
[13] = S. cerevisiae deletion strains, locus YAL013W, strain DEP1, hits give low values
[14] = S. cerevisiae deletion strains, locus YDR150W, strain NUM1, hits give low values
[15] = S. cerevisiae deletion strains, locus YGR078C, strain PAC10, hits give low values
[16] = S. cerevisiae deletion strains, locus YJR075W, strain HOC1, hits give low values
[17] = S. cerevisiae deletion strains, locus YNL322C, strain KRE1, hits give low values
[18] = S. cerevisiae deletion strains, locus YMR263W, strain SAP30, hits give low values
[19] = S. cerevisiae deletion strains, locus YNL128W, strain TEP1, hits give low values
[20] = S. cerevisiae deletion strains, locus YPL241C, strain CIN2, hits give low values

In the case of `CCCN1CCc2cccc3c2[C@H]1Cc1ccc(O)c(O)c1-3`, the normalized growth [1] is reported as 0.955, the normalized growth [2] is reported as 0.516 (active) and the normalized growth [3] is reported as 0.79 (active). For the same compound, the normalized growth [4] was 0.975, the normalized growth [5] was 0.186 (active) and the normalized growth [6] was 0.481 (active). The normalized growth [7] was 0.534 (active), the normalized growth [8] was 0.96 and the normalized growth [9] was 0.985. For the same compound, the normalized growth [10] was 0.996, the normalized growth [11] was 0.631 (active) and the normalized growth [12] was 0.23 (active).
With `CCCN1CCO[C@@H]2c3cc(O)ccc3OC[C@H]21` the normalized growth [13] was 0.981, the normalized growth [1] was 1.09 and the normalized growth [2] was 1. For the same compound, the normalized growth [14] was 0.999, the normalized growth [3] was 1.03 and the normalized growth [4] was 0.989. It also gave a normalized growth [15] of 1.01, a normalized growth [16] of 0.993 and a normalized growth [6] of 0.981. The normalized growth [7] was 0.97, the normalized growth [8] was 1.02 and the normalized growth [9] was 1. The normalized growth [10] was 0.993 and the normalized growth [11] was 1.02.
Work on `CCCN1CC[C@@H]2c3cc(O)ccc3CC[C@@H]21` yielded a normalized growth [1] of 1.02, a normalized growth [2] of 1.01 and a normalized growth [3] of 1.01. The normalized growth [4] was 1.01, the normalized growth [6] was 1 and the normalized growth [7] was 1.04. The normalized growth [8] was 1.01, the normalized growth [9] was 1.01 and the normalized growth [10] was 1.02. It also gave a normalized growth [17] of 1.01 and a normalized growth [11] of 1.01.
Compound `COc1cc2c3cc1Oc1cc(ccc1O)OC1c4c(cc(OC)c(O)c4Oc4ccc(cc4)CC3N(C)CC2)CCN1C` (stereo not given) has a normalized growth [13] of 0.992, a normalized growth (S. cerevisiae deletion strains, locus YBR021W, strain FUR4, hits give low values) of 0.971 and a normalized growth (S. cerevisiae deletion strains, locus YBR229C, strain ROT2, hits give low values) of 0.993. For the same compound, the normalized growth (S. cerevisiae deletion strains, locus YCL029C, strain bik1, hits give low values) was 0.967, the normalized growth (S. cerevisiae deletion strains, locus YDL035C, strain GPR1, hits give low values) was 0.978 and the normalized growth (S. cerevisiae deletion strains, locus YDL074C, strain BRE1, hits give low values) was 1.02. It also gave a normalized growth (S. cerevisiae deletion strains, locus YDL101C, strain DUN1, hits give low values) of 0.993, a normalized growth (S. cerevisiae deletion strains, locus YDL134C, strain PPH21, hits give low values) of 0.996 and a normalized growth (S. cerevisiae deletion strains, locus YDL185W, strain tfp1, hits give low values) of 0.966. The normalized growth (S. cerevisiae deletion strains, locus YDL192W, strain arf1, hits give low values) was 0.981, the normalized growth (S. cerevisiae deletion strains, locus YDR101C, strain arx1, hits give low values) was 0.983 and the normalized growth [14] was 0.995. The normalized growth (S. cerevisiae deletion strains, locus YDR162C, strain NBP2, hits give low values) was 1.01, the normalized growth (S. cerevisiae deletion strains, locus YDR318W, strain mcm21, hits give low values) was 0.965 and the normalized growth (S. cerevisiae deletion strains, locus YDR388W, hits give low values) was 0.989. For the same compound, the normalized growth (S. cerevisiae deletion strains, locus YDR502C, strain sam2, hits give low values) was 0.984, the normalized growth (S. cerevisiae deletion strains, locus YEL061C, strain CIN8, hits give low values) was 0.985 and the normalized growth (S. cerevisiae deletion strains, locus YER110C, hits give low values) was 0.966. For the same compound, the normalized growth (S. cerevisiae deletion strains, locus YER155C, strain BEM2, hits give low values) was 0.999, the normalized growth (S. cerevisiae deletion strains, locus YER167W, strain BCK2, hits give low values) was 0.958 and the normalized growth (S. cerevisiae deletion strains, locus YGL078C, strain dbp3, hits give low values) was 0.979. It also gave a normalized growth (S. cerevisiae deletion strains, locus YGL086W, strain mad1, hits give low values) of 0.963, a normalized growth (S. cerevisiae deletion strains, locus YGL248W, strain PDE1, hits give low values) of 0.999 and a normalized growth [15] of 1.02. For the same compound, the normalized growth (S. cerevisiae deletion strains, locus YGR135W, strain pre9, hits give low values) was 0.991, the normalized growth [5] was 1.01 and the normalized growth (S. cerevisiae deletion strains, locus YGR252W, strain gcn5, hits give low values) was 0.925. The normalized growth (S. cerevisiae deletion strains, locus YHR030C, strain SLT2, hits give low values) was 0.972, the normalized growth (S. cerevisiae deletion strains, locus YHR079C, strain IRE1 (second series), hits give low values) was 0.992 and the normalized growth (S. cerevisiae deletion strains, locus YHR094C, strain hxt1, hits give low values) was 0.957. For the same compound, the normalized growth (S. cerevisiae deletion strains, locus YHR129C, strain ARP1, hits give low values) was 0.997, the normalized growth (S. cerevisiae deletion strains, locus YHR200W, strain rpn10, hits give low values) was 0.964 and the normalized growth (S. cerevisiae deletion strains, locus YIL066C, strain RNR3, hits give low values) was 0.996. The normalized growth (S. cerevisiae deletion strains, locus YIL073C, strain SPO22, hits give low values) was 0.899, the normalized growth (S. cerevisiae deletion strains, locus YIL125W, strain kgd1, hits give low values) was 0.984 and the normalized growth (S. cerevisiae deletion strains, locus YIR030C, strain dcg1, hits give low values) was 0.978. It also gave a normalized growth (S. cerevisiae deletion strains, locus YJL095W, strain BCK1, hits give low values) of 1.03, a normalized growth (S. cerevisiae deletion strains, locus YJL134W, strain LCB3, hits give low values) of 0.99 and a normalized growth (S. cerevisiae deletion strains, locus YJL168C, strain set2, hits give low values) of 0.986. It also gave a normalized growth (S. cerevisiae deletion strains, locus YJL187C, strain SWE1 (second series), hits give low values) of 0.999, a normalized growth (S. cerevisiae deletion strains, locus YJR043C, strain POL32, hits give low values) of 0.952 and a normalized growth [16] of 1.05. It also gave a normalized growth (S. cerevisiae deletion strains, locus YKL009W, strain mrt4, hits give low values) of 0.977, a normalized growth (S. cerevisiae deletion strains, locus YKL068W, hits give low values) of 0.975 and a normalized growth (S. cerevisiae deletion strains, locus YKL085W, strain MDH1 (second series), hits give low values) of 0.995. The normalized growth (S. cerevisiae deletion strains, locus YKL085W, strain MDH1, hits give low values) was 0.995, the normalized growth (S. cerevisiae deletion strains, locus YKL190W, strain CNB1, hits give low values) was 0.998 and the normalized growth (S. cerevisiae deletion strains, locus YKR001C, strain vps1, hits give low values) was 0.969. For the same compound, the normalized growth (S. cerevisiae deletion strains, locus YLR039C, strain RIC1, hits give low values) was 0.942, the normalized growth (S. cerevisiae deletion strains, locus YLR058C, strain SHM2, hits give low values) was 0.988 and the normalized growth (S. cerevisiae deletion strains, locus YLR102C, strain apc9, hits give low values) was 0.98. The normalized growth (S. cerevisiae deletion strains, locus YLR262C, strain YPT6, hits give low values) was 0.982, the normalized growth (S. cerevisiae deletion strains, locus YLR268W, strain sec22, hits give low values) was 1 and the normalized growth (S. cerevisiae deletion strains, locus YLR330W, strain CHS5, hits give low values) was 0.987. The normalized growth (S. cerevisiae deletion strains, locus YLR342W, strain FKS1 (second series), hits give low values) was 0.957, the normalized growth (S. cerevisiae deletion strains, locus YLR371W, strain rom2, hits give low values) was 0.968 and the normalized growth (S. cerevisiae deletion strains, locus YLR418C, strain cdc73, hits give low values) was 1.02. The normalized growth (S. cerevisiae deletion strains, locus YML016C, strain PPZ1, hits give low values) was 0.99, the normalized growth (S. cerevisiae deletion strains, locus YML032C, strain rad52, hits give low values) was 0.951 and the normalized growth (S. cerevisiae deletion strains, locus YML124C, strain tub3, hits give low values) was 0.976. For the same compound, the normalized growth (S. cerevisiae deletion strains, locus YMR078C, strain ctf18, hits give low values) was 0.968, the normalized growth (S. cerevisiae deletion strains, locus YMR223W, strain ubp8, hits give low values) was 0.951 and the normalized growth [18] was 1.01. It also gave a normalized growth [6] of 0.955, a normalized growth (S. cerevisiae deletion strains, locus YNL067W, strain RPL9B, hits give low values) of 1 and a normalized growth [19] of 0.99. The normalized growth [7] was 1.02, the normalized growth (S. cerevisiae deletion strains, locus YNL233W, strain BNI4, hits give low values) was 1.02 and the normalized growth (S. cerevisiae deletion strains, locus YNL250W, strain rad50, hits give low values) was 0.973. The normalized growth (S. cerevisiae deletion strains, locus YNL271C, strain bni1, hits give low values) was 0.993, the normalized growth (S. cerevisiae deletion strains, locus YNL298W, strain CLA4, hits give low values) was 0.967 and the normalized growth (S. cerevisiae deletion strains, locus YNL307C, strain MCK1, hits give low values) was 0.952. It also gave a normalized growth [17] of 0.979, a normalized growth (S. cerevisiae deletion strains, locus YNR052C, strain pop2, hits give low values) of 0.961 and a normalized growth (S. cerevisiae deletion strains, locus YOL006C, strain TOP1, hits give low values) of 1.03. For the same compound, the normalized growth (S. cerevisiae deletion strains, locus YOL012C, strain htz1) was 1.06, the normalized growth (S. cerevisiae deletion strains, locus YOL147C, strain pex11, hits give low values) was 0.973 and the normalized growth (S. cerevisiae deletion strains, locus YOR061W, strain CKA2, hits give low values) was 0.998. For the same compound, the normalized growth (S. cerevisiae deletion strains, locus YOR069W, strain VPS5, hits give low values) was 0.991, the normalized growth (S. cerevisiae deletion strains, locus YOR136W, strain idh2, hits give low values) was 0.96 and the normalized growth (S. cerevisiae deletion strains, locus YOR144C, strain elg1, hits give low values) was 0.982. For the same compound, the normalized growth (S. cerevisiae deletion strains, locus YOR184W, strain ser1, hits give low values) was 0.93, the normalized growth (S. cerevisiae deletion strains, locus YOR316C, strain cot1, hits give low values) was 0.977 and the normalized growth [12] was 1. It also gave a normalized growth [20] of 0.997, a normalized growth (S. cerevisiae deletion strains, locus YPR119W, strain clb2, hits give low values) of 0.989 and a normalized growth (S. cerevisiae deletion strains, locus YPR141C, strain kar3, hits give low values) of 0.99. It also gave a normalized growth (S. cerevisiae deletion strains, locus YPR163C, strain tif3, hits give low values) of 0.96, a normalized growth (S. cerevisiae deletion strains, locus YPR167C, strain met16, hits give low values) of 0.98 and a normalized growth (S. cerevisiae deletion strains, strain wtn01, hits give low values) of 1.01. The normalized growth (S. cerevisiae strains, strain wild type, hits give low values) was 0.989.
For `CN1CCc2cc(O)cc3c2[C@H]1Cc1ccc(O)c(O)c1-3`, the normalized growth [13] was 0.844 (active), the normalized growth [1] was 1.06 and the normalized growth [2] was 0.794 (active). It also gave a normalized growth [3] of 0.927, a normalized growth [4] of 1 and a normalized growth [15] of 0.946. For the same compound, the normalized growth [16] was 0.492 (active), the normalized growth [6] was 0.798 (active) and the normalized growth [7] was 0.902. For the same compound, the normalized growth [8] was 0.994, the normalized growth [9] was 1.02 and the normalized growth [10] was 1.03. For the same compound, the normalized growth [17] was 0.786 (active), the normalized growth [11] was 0.912 and the normalized growth [12] was 0.575 (active). For the same compound, the normalized growth [20] was 0.876 (active).
`CCCN1CCOC2c3cc(O)ccc3OCC21` (stereo not given) gave a normalized growth [1] of 0.983, a normalized growth [2] of 0.993 and a normalized growth [14] of 0.988. The normalized growth [3] was 0.96, the normalized growth [4] was 1 and the normalized growth [5] was 1.03. The normalized growth [16] was 1.01, the normalized growth [18] was 1 and the normalized growth [6] was 1.02. The normalized growth [19] was 0.993, the normalized growth [8] was 0.984 and the normalized growth [9] was 0.975. It also gave a normalized growth [10] of 1, a normalized growth [17] of 0.994 and a normalized growth [11] of 0.983. It also gave a normalized growth [20] of 0.998.
